Screening data deposited in PubChem BioAssay by National Center for Advancing Translational Sciences (NCATS).
HP1b binding inh = blocks HP1-beta chromodomain binding to methylated histone tails; P83916; AlphaScreen HP1-beta / biotin-H3K9me3 peptide binding; Potency, µM (doses to about 114 µM), for inactives: at the highest dose activity change, negative = inhibition, usual class: inhibitors; 390,000 tested, 0.56% active; AID 540317; also: potency is read from the fitted curve at half-maximal effect; nearly all actives have a fitted effect of over 70% in size
Target sequence (P83916 whole entry, looked up): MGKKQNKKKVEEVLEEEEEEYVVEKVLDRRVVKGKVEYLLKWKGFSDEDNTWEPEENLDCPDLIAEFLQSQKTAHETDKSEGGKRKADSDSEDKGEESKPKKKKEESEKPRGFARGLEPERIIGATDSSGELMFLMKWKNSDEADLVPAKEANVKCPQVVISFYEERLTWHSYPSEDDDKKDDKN
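Compound inhibition of the preformed complex between 50 nM HP1-beta and 50 nM biotinylated H3K9me3 peptide was read by AlphaScreen. Buffer was PBS pH 7.4 with 0.01% Tween-20. Incubations ran 30 min at room temperature, with 10 ug/mL donor/acceptor beads.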
CtBP-E1A inh = blocks the CtBP interaction with E1A. AlphaScreen GST-E1A/His-CtBP binding, 1536-well; stronger effect = lower value. activity change, % (test concentration not listed). 340,000 tested, 0.49% active; in the data active = activity change below about -65%; inconclusive = mostly about -30% to -63%; also: % is scaled to controls: 0 for no effect and ±100 for the full control effect
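GST-E1A and His-tagged CtBP (125 nM each as 5X stock) were preincubated with pin-transferred compound for 2 h at 37 °C in the dark, then glutathione donor and nickel acceptor beads were added for 1 h before AlphaScreen reading.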
BAZ2B inh = BAZ2B (human) inhibition | AlphaScreen BAZ2B-H3K14Ac peptide displacement | Potency, µM (top dose mostly 114 µM), without a hit: at the highest dose activity change, negative = inhibition, hits mostly inhibitors | 360,000 tested, 4.4% active; also: potency is read from the fitted curve at half-maximal effect; % is scaled to controls: 0 for no effect and ±100 for the full control effect; nearly all actives have a fitted effect of over 60% in size
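Inhibition is scored as reduced AlphaScreen emission. The BAZ2B/b-H3(5-23)K14Ac complex (50 nM each) in PBS pH 7.4, 0.01% Tween-20 meets compound (up to 110 uM) for 30 min at RT before bead addition.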
Six1-Eya2 inh = inhibitors of human Six1/Eya2 interaction. Q15475+O00167. AlphaScreen GST-Six1/His-Eya2 binding, biochemical; stronger effect = lower value. activity change, % (concentration not given with the values). 360,000 tested, 0.56% active; in the data active = activity change below about -65%; inconclusive = mostly about -30% to -63%; also: % is scaled to controls: 0 for no effect and ±100 for the full control effect
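Homogeneous AlphaScreen proximity assay pairing GST-Six1 with His-tagged Eya2 (added as 5X mix: 250 nM and 500 nM) in 50 mM Tris pH 8.0, 300 mM NaCl, 1 mM TCEP. Glutathione donor and nickel acceptor beads; 1 h, 37 °C, dark.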
JMJD2A Tudor = JMJD2A Tudor domain (human) inhibition; AID 504339; 390,000 tested, 4.4% active; Potency, µM (doses to about 114 µM), inactives show at the highest dose activity change, negative = inhibition, most hits filed as inhibitors; AlphaScreen JMJD2A-Tudor / H3K4me3 peptide binding; also: potency is read from the fitted curve at half-maximal effect; % is scaled to controls: 0 for no effect and ±100 for the full control effect; nearly all actives have a fitted effect of over 50% in size
G9a inh = blocks human histone lysine methyltransferase G9a; G9a H3K9 monomethylation, AlphaScreen, 2 h; 350,000 tested, 8.8% active; Q96KQ7; Potency, µM (top dose mostly 102 µM), inactives show at the highest dose activity, negative = inhibition, hits mostly inhibitors; also: potency is read from the fitted curve at half-maximal effect; % is scaled to controls: 0 for no effect and ±100 for the full control effect; nearly all actives have a fitted effect of over 75% in size
Target sequence (Q96KQ7 913-1193 limits assumed): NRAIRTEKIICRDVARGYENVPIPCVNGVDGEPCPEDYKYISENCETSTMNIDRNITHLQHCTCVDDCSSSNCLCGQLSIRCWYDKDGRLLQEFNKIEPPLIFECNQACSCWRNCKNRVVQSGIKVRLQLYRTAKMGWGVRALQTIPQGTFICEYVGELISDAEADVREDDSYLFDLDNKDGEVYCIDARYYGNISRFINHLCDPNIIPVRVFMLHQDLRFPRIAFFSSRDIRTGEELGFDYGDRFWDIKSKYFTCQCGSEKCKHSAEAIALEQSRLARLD
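G9a (20 nM) was preincubated 15 min with compound, then reacted 2 h at room temperature with 500 nM biotin-H3K9 peptide and 20 µM SAM. Monomethyl-H3K9 detected by AlphaScreen using anti-H3K9me1 antibody.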
An asterisk follows results filed as active; ? = inconclusive; . = not tested or not shown; [ ] = dose if it differs, or a comment. The list is not random: actives were taken first. Their share in the collection is about 10%. Unless noted, calls follow the shape of the dose curve; as a rule, active = well fitted inhibition curve with a large enough effect; inconclusive = small, poorly fitted or top-dose-only effect; inactive = no such curve, though single readings can be large or run the other way.

SMILES	HP1b binding inh	CtBP-E1A inh	BAZ2B inh	Six1-Eya2 inh	JMJD2A Tudor	G9a inh
COc1ccc(S(=O)(=O)N2CCN(Cc3nc4ccc(C)cc4o3)CC2)cc1OC	1%	.	-9%	.	-20%	1%[59 µM]
O=C(Nc1ccccc1C(=O)N1CCCCC1)c1nsc2ccccc12	56%[57 µM]	.	12%	.	1%	4%[59 µM]
O=C1NN(c2ccc(Cl)cc2)C(=O)/C1=C\c1ccc(-c2cccc(C(=O)O)c2)o1	45µM*	2	56µM*	-8	35µM*	16µM*
CN(C)S(=O)(=O)N1CCC(Oc2ccc(C(=O)N3CCCCCCC3)cc2)CC1	23%	5	56µM*	7	-5%	?
CCc1nnc2c3ccccc3nc(Nc3ccc(C(C)=O)cc3)n12	21%	.	7%[57.1 µM]	.	-15%	4%[59 µM]
c1ccc(CNc2ncncc2-c2ccc3c(c2)OCO3)cc1	.	.	.	.	.	4%[0.501 µM]
CC(C)(C)NC(=O)C(c1c[nH]c2ccccc12)N(C(=O)Cn1nnc(-c2ccc(F)cc2)n1)c1cccc(O)c1 (centres undefined)	?	0	?	-14	28µM*	-21%[59 µM]
COc1ccccc1N1CCN(Cc2cc3c(cc2Br)OCCO3)CC1	-12%	-1	?	?	?	?
CCOc1ccc(-c2cc(C(=O)NCc3ccccc3)c3c(-c4ccc(CC)cc4)[nH]nc3n2)cc1	25%	.	-2%	.	-2%	1%[59 µM]
CCN(C(=O)C1CCCCC1)c1nnc(-c2cccnc2)s1	52%	-5	?	-2	?	50µM*
N=c1c2c3c(sc2nc2n1CCCCC2)CCCCC3	23%	0	8%	-8	10%	50µM*
c1coc(CNc2nc(-c3cccs3)nc3ccccc23)c1	.	.	.	.	-30%	.
COc1ccc(C2=NO[C@@H]3C(=O)N(c4ccc5c(c4)OCCO5)C(=O)[C@H]23)cc1OC	16%	3	3%	0	25%	-31%[12.7 µM]
O=C(COc1ccccc1)Nc1ccccc1F	71%	13	1%	4	1%	-4%[0.501 µM]
Cc1cc(C)cc(NC(=O)CN2CCc3ccccc3C2)c1	-44%	9	32µM*	10	40µM*	27%[0.501 µM]
Cc1ccc(NC(=O)N/C=C/c2ccco2)cc1C	7%	1	-33%	-9	?	32µM*
Cc1c(NC(=O)/C(C#N)=C/c2ccc(-c3ccc(Cl)cc3)o2)c(=O)n(-c2ccccc2)n1C	-16%	8	50µM*	?	?	20µM*
Cc1ccc(NC(=O)CN2C(=O)CCc3cc(S(=O)(=O)N4CCOCC4)ccc32)cc1F	29%	.	-25%	.	4%	-1%[12.7 µM]
COc1ccccc1Nc1nnc(SCC(=O)N2CCCC2=O)s1	34%	10	7%	-2	-12%	?
Cc1ccc(C2CC(=O)NC(SCc3ccccc3)=C2C#N)o1 (centres undefined)	-11%	-17	32µM*	-23	?	?
Cc1sc2ncnc(Sc3ccccc3C(=O)Nc3ccccc3Cl)c2c1C	40%	.	-10%	-1	7%	3.5µM*
Cn1c(=O)c(-c2cccs2)nc2cnc(OCc3ccccc3)nc21	.	.	.	.	.	-4%[0.501 µM]
COc1ccc(NC(=O)c2ccco2)cc1NC(=O)c1cc(OC)c(OC)c(OC)c1	36%	.	5%	.	-7%	6%[59 µM]
Cc1nn(-c2ccccc2)c2c1C(c1ccco1)C(C#N)=C(N)O2 (centres undefined)	-39%	-21	40µM*	-4	63µM*	40µM*
Cc1cccc(NC(=S)N2CCN(S(=O)(=O)c3cccc(F)c3)CC2)c1	6%	22	-39%	-2	-11%	2%
SMILES	HP1b binding inh	CtBP-E1A inh	BAZ2B inh	Six1-Eya2 inh	JMJD2A Tudor	G9a inh
OCCC#Cc1c(-c2ccsc2)sc2ccccc12	18%	-9	-4%	-9	-14%	11µM*
CCOC(=O)c1ccc(NC(=O)CCc2c(C)nc3c(c(C)nn3C)c2C)cc1	7%	.	1%	.	-22%	-4%[59 µM]
O=C(N/C(=C/c1ccco1)C(=O)N1CCCCCC1)c1cccs1	5%	-1	-11%	-15	-17%	?
NC(=O)CSc1nnc(-c2ccc(S(=O)(=O)N3CCCC3)cc2)o1	38%	7	0%	5	-9%	11µM*
CNC(=S)N/N=C/c1ccc(-c2cccc(C(=O)O)c2)o1	14%	-11	-17%	-10	-22%	3%[12.7 µM]
CN1C=CC=C/C1=C1\SC(=S)N(N)C1=O	30%	1	-27%	0	1%	28µM*
Cc1c(C(=O)N(CCC#N)c2ccccc2)sc2nc3n(c(=O)c12)CCCC3	61%	0	-16%	1	-14%	-7%
Cc1cccc(/N=C/C2=C(O)CC(C)(C)CC2=O)n1	25%	17	1%	10	-2%	?
CCOc1ccc(CNc2ccc(CNc3ncn[nH]3)cc2)cc1	21%	6	?	-9	-34%	-19%
Fc1cccc(Cl)c1C1Nc2cccc3cccc(c23)N1	-16%	.	32µM*	-4	?	.
CC[C@H]1NC(=O)c2cc(S(N)(=O)=O)c(Cl)cc2N1	.	.	.	.	.	-7%[21.5 µM]
O=C(COC(=O)/C=C/c1ccc(Br)o1)NC1CCCCC1	8%	-10	?	-5	79µM*	2%[12.7 µM]
Cc1ccc(C)c(NC(=O)c2ccc3ccccc3n2)c1	22%	9	6%	13	-6%	5%
CC/C(=N\NC(=O)Cc1ccc(Br)cc1)c1cccs1	57%	3	-15%	-1	-12%	56µM*
Cc1[nH]nc2c1C(c1ccco1)C(C#N)=C(N)O2 (centres undefined)	18%	-23	-14%	-1	-8%	-4%
COc1ccc2cnnc(SCC(=O)Nc3ccccc3)c2c1OC	31%	-14	7%	-3	-11%	3%[59 µM]
O=[N+]([O-])c1cc([N+](=O)[O-])c2c(=Nc3ccccc3)n(-c3ccccc3)n(O)c2c1	?	-12	20µM*	?	?	35µM*
CCCn1ccc2c(OCC(=O)NCc3ccccc3Cl)cccc2c1=O	97%	.	15%	.	-6%	8%[59 µM]
CCCOc1cccc(C(=O)Nc2ccc(-c3nc4ccccc4o3)cc2)c1	-1%	.	3%	.	-23%	5%[59 µM]
Cc1ncc(C(O)c2ccc(N(C)C)cc2)n1Cc1ccccc1 (centres undefined)	.	-6	.	-4	.	.
Cc1ccc(NC(=O)Cn2cnc3sc(C(=O)O)c(C)c3c2=O)cc1Cl	38%	.	4%	.	-7%	0%[59 µM]
O=c1c2ccccc2n2c(-c3ccc(Cl)cc3)nnc2n1CCc1ccccc1	62%	.	20%	.	-15%	-7%[59 µM]
